The record followed here is PubChem BioAssay AID1947 (The Scripps Research Institute Molecular Screening Center, 2009).

Out of some 300,000 compounds screened, about 990 (0.33%) were called active. Many of the other results were omitted from the sample, so actives are more common in it than they were. Unmarked numbers belong to inactive results.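 How the source made its calls: active means inhibition above the screen mean inhibition plus 3 SD, computed separately per campaign (cut at about 18% in these data); inactive means the rest.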

This assay concerns Fam108B (ABHD17B) serine hydrolase [Mus musculus]. Nature of the assay: mouse Fam108B serine hydrolase inhibitors, primary screen, counter-screen for RBBP9 inhibitor project, biochemical, fluorescence polarization (AID 1947).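 Further: inhibitors lower polarization as less probe binds the enzyme.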 The note with it: recombinant Fam108B, FP-Rh probe fluorescence polarization; at 9.51 µM; hits give high values. For orientation: The purpose of a counterscreen is to sort out artefacts and off-target activity.
In general, inhibition refers to the relative decrease from the control value, in per cent. Consider `Cc1ccc(NS(=O)(=O)c2ccc(C)c(NC(=O)COc3ccc4ccccc4c3)c2)c(C)c1`, for which the inhibition was -29.8%.

As for `CCC(C)N(C(=O)COC(=O)c1nc(Cl)ccc1Cl)C1CCS(=O)(=O)C1` (centres undefined), the inhibition is 4.9%. For `CC1C(=O)C(C)C(c2ccc(O)cc2)NC1c1ccc(O)cc1` (centres undefined) the value was -5.96%; for `CC[C@H]1OC(=O)[C@H](C)[C@@H](O[C@H]2C[C@@](C)(OC)[C@@H](O)[C@H](C)O2)[C@H](C)[C@@H](O[C@@H]2O[C@H](C)C[C@H](N(C)C)[C@H]2O)[C@](C)(O)C[C@@H](C)[C@@H]2N[C@@H](COCCOC)O[C@H]([C@H]2C)[C@]1(C)O`, -4.04%. With `CCOc1ccc(N2CC(C(=O)NCCN3C(=O)S/C(=C\c4cccnc4)C3=O)CC2=O)cc1` (centres undefined), the inhibition is 0.71%. For `COc1cc(NC(=O)COC(=O)c2cnc(C)cn2)c(C)cc1[N+](=O)[O-]` the value was -0.2%. In the case of `CN1/C(=C\C=C2\N=C(c3ccc(F)cc3)OC2=O)C(C)(C)c2ccccc21` it was -7.15%; in that of `COc1cc(/C=C/C(=O)OCC(=O)Nc2cccc(Oc3ccccc3)c2)ccc1O`, 6.01%; in that of `Oc1ccc(C2Nc3cccc4cccc(c34)N2)cc1`, 44.7% (active). In the case of `Cc1ccccc1OCCOc1ccc([N+](=O)[O-])cc1/C=N/n1cnnc1` it was -2.64%; in that of `O=C(N/N=C/c1cccnc1)c1cc2ccccc2cc1O`, 3.37%; in that of `O=C1N[C@@H](Cc2ccccc2)C(=O)N2[C@@H]3N(S(=O)(=O)c4ccc(F)cc4)c4ccccc4[C@]3(Br)C[C@@H]12`, 2.06%.

On to `COC(=O)c1cc(N2CCNCC2)nc2ccccc12`, for which the inhibition was 1.69%.

Regarding `CC(C)[C@H](NC(=O)N1CC(=O)Nc2ccccc21)C(=O)N[C@@H](Cc1c[nH]c2ccccc12)C(=O)O`, the inhibition is 0.98%.

For the compound `Cc1ccc(-n2c(C)nnc2SCC(=O)NC2CC2)cc1`, the inhibition is 2.72%.

In the case of `Cc1ccc(CN(C)Cc2cc(=O)oc3cc(C)c(Cl)cc23)cc1`, the inhibition is 9.93%. For `CCCn1c(=O)c2c(C(F)(F)F)cc(-c3cccs3)nc2n(CCC)c1=O` the value was 7.34%. In the case of `Cc1cc(C)c(S(=O)(=O)n2cc(C(C)C(N)C(=O)O)c3ccccc32)c(C)c1` (centres undefined) it was -1.29%; in that of `CC(C)CCN1CCN=C1N(C)C`, -3.1%. For `O=C(CCn1c(SCC(=O)c2ccccc2)nc2ccccc2c1=O)NCc1ccc(F)cc1` the value was 27.5% (active). In the case of `CC(C)c1ccc2oc(=O)cc(CN3CCN(Cc4ccccc4)CC3)c2c1`, the inhibition is 0.92%. For `C=CCCC(=O)Nc1nc(C)c(-c2csc(Nc3ccc(Cl)cc3)n2)s1` the value was -6.01%; for `COC(=O)CSc1nccc(-c2cccs2)n1`, 25.3% (active).

`COc1ccc(OC)c(/C=C/C(=O)OCC(=O)Nc2ccc3c(c2)OCCO3)c1`: the inhibition was -4.2%. For `CCOc1cc(NC(=S)NCCCOC)c(OCC)cc1NC(=O)c1ccco1` the value was -0.81%; for `O=C(CCCN1C(=O)/C(=C/c2cccs2)SC1=S)Nc1ccc(O)cc1`, -3.39%; for `Cc1nn(Cc2ccc(F)cc2)c(C)c1NC(=O)c1noc2c1CCc1ccccc1-2`, -3.92%. For `Cc1nc(NC(=O)c2cccc(Cl)c2)sc1-c1csc(Nc2cccc(Cl)c2)n1` the value was 61.2% (active); for `O=C(CCCn1c(SCC(=O)c2ccc(F)cc2)nc2ccccc2c1=O)NCc1ccco1`, -1.64%; for `O=C(NNC(=O)c1cnccc1C(F)(F)F)c1ccc(Cl)cc1`, -3.08%.

As to `CCOC(=O)N1CCC(O)(c2cc(C)c(C)cc2C)CC1`, the inhibition was 1.15%. For `CC(=O)Nc1ccc(NC(=O)CC2CCCC2)cc1` the value was 3.46%; for `CC(/C=N/NC(=O)c1cc(-c2ccc3ccccc3c2)n[nH]1)=C\c1ccco1`, -15.2%. For `O=C(O)CCN=C1CCc2ccccc2N1` the value was 9.07%; for `CC(=O)Nc1cccc(Nc2nc(-c3cccs3)nc3ccccc23)c1`, -19.2%; for `CCOC(=O)c1c(N)sc(C(C)=O)c1C`, 2.44%. For `c1ccc2c(-c3nn4nnnc4c4ccccc34)cccc2c1` the value was 3.27%. As to `COc1ccc(Nc2nc(-c3cccnc3)nc3ccccc23)cn1`, the inhibition was -1.81%. In the case of `COC(=O)c1cc(-c2cccs2)nc2ccccc12` it was -5.99%; in that of `Cc1cccc(-c2nc(Nc3ccc(O)cc3)c3ccccc3n2)c1`, 29.1% (active). In the case of `Cc1cc(C)c(C2C3=C(Nc4c2c(C)nn4-c2ccccn2)c2ccccc2C3=O)c(C)c1` (centres undefined) it was -5.56%. In the case of `O=Cc1c(NCCCN2CCCC2=O)c2ccccc2[nH]c1=O` it was 0.62%. Regarding `COC(=O)CN1C(=O)[C@H]2[C@@H](C3CC3)N3C(=O)CN(Cc4ccc(-c5ccccc5)cc4)C(=O)[C@@]3(Cc3ccccc3)[C@H]2C1=O`, the inhibition is 0.43%. In the case of `Cc1nc2ccccc2nc1N/N=C/c1ccc(O)cc1O` it was 5.03%; in that of `COC(=O)c1sc(=S)n(-c2ccc(Cl)cc2)c1C`, 0.66%; in that of `Clc1ccccc1CSc1nnc(-c2ccco2)c(-c2ccco2)n1`, 18.8% (active). `COc1ccc(OCC(O)CN(C)C(=O)C(C)Oc2ccccc2)cc1` (centres undefined): the inhibition was 3.54%. For the compound `O=C(NCCN1C(=O)S/C(=C\c2cccnc2)C1=O)c1cccc(OC(F)F)c1`, the inhibition is 2.13%. For `COc1ccc(/C=C/C(=O)OCC(=O)Nc2cccc(Oc3ccccc3)c2)c(OC)c1` the value was 21.4% (active). For `O=C(COC(=O)c1cc(=O)[nH]c2ccccc12)Nc1nc(-c2cccc(Br)c2)cs1` the value was -30.4%; for `O=C(CN1CCN(Cc2ccc(F)cc2Cl)C1=O)NCc1cccs1`, 2.32%. In the case of `Nc1ccc2nc3c(=O)[nH]c(=S)[nH]c3nc2c1` it was 29.3% (active). In the case of `C/C(=N\Nc1cccc(C(=O)O)c1)c1ccc2c(c1)Nc1ccccc1S2`, the inhibition is 20% (active).

Regarding `COc1ccc2nc(Nc3nc4cc5c(cc4s3)OCCO5)sc2c1`, the inhibition is 33.1% (active). For the compound `COC/C=C/C1=CC2=CC(=O)C(C)(OC(=O)CCC(=O)OC)C(=O)C2=CO1` (centres undefined), the inhibition is 8.02%. For `O=[N+]([O-])c1ccc(N/N=C/c2ccccc2)cc1` the value was 5.14%.

Consider `Cc1nn(-c2ccccc2)c2c1C(c1ccc(F)cc1)C(C#N)=C(N)O2` (centres undefined), for which the inhibition is 4.31%.

With `CCOc1ccc(S(=O)(=O)Nc2nccs2)cc1`, the inhibition was 2.3%. For `Cc1ccc(-c2ccnc3[nH]n(-c4ccccc4)c(=O)c23)cc1` the value was -1.58%; for `O=C(Cn1ncc2c3ccccc3n(Cc3ccccc3)c2c1=O)NCCCN1CCOCC1`, -3.84%.

With `O=[N+]([O-])c1cc(Cl)cc(/C=N/NC(=S)Nc2cc(S(=O)(=O)N3CCOCC3)ccc2Cl)c1O`, the inhibition was 49.6% (active). `CC(C)C(=O)N1CCC2(CC1)Oc1ccc(F)cc1C(=O)C21CC(c2ccccc2)=NO1` (centres undefined): the inhibition is 1.14%. In the case of `N/C(=N\OC(=O)CCc1ccccc1)c1cccnc1` it was -0.43%.

Regarding `COc1ccc(-c2csc(NC(=O)COC(=O)Cc3ccc(Cl)cc3Cl)n2)cc1`, the inhibition was 25.7% (active). For `CC1CC(C)CN(S(=O)(=O)c2cccc(C(=O)N3C(=O)c4cccc(N)c4C3=O)c2)C1` (centres undefined) the value was -1.13%; for `COc1ccccc1NS(=O)(=O)c1ccc(C)c(C(=O)NCC(c2ccco2)N(C)C)c1` (centres undefined), -0.42%. In the case of `CC(=O)Nc1ccc(S(=O)(=O)Nc2nc(-c3ccc(C(C)(C)C)cc3)cs2)cc1` it was 5.38%; in that of `c1ccc(CSc2nnc(-c3ccco3)c(-c3ccco3)n2)cc1`, 19.7% (active).

Turning to `CC1(C)C2CCC1(C)C(OC(=O)c1ccc(O)cc1)C2` (centres undefined), the inhibition is -4.06%.

Consider `COc1ccc(NS(=O)(=O)c2cc(NC(=O)CC(=O)c3ccc([N+](=O)[O-])cc3)ccc2C)cc1`, for which the inhibition was 18.6% (active). In the case of `COc1ccc2oc(=O)c(C(=O)NCc3ccccn3)cc2c1` it was 1.13%; in that of `Cn1cnnc1Sc1ccc(S(C)(=O)=O)cc1[N+](=O)[O-]`, 0.49%; in that of `CCOc1cnc(-c2c(-c3ccccc3Cl)noc2C)o1`, -3.64%. For `CC(Cc1cccs1)N(Cc1ccc(Cl)cc1)C(=O)c1ccncc1` (centres undefined), the inhibition was 0.27%. For the compound `CC(C)N1CCC(N2CCN(Cc3cccnc3)CC2CCO)CC1` (centres undefined), the inhibition is 1.03%. In the case of `Oc1ccc(/C=N/Nc2nc(-c3ccccc3F)nc3ccccc23)c(O)c1` it was 41% (active); in that of `Cc1cc(C)c2c(Cn3ccnc3)cc(=O)oc2c1`, -0.08%; in that of `Cc1ccc(-c2ccnc3nc(Sc4ncc(C(F)(F)F)cc4Cl)nn23)cc1`, -3.23%. In the case of `COc1ccc(C2=Nc3cc(C)ccc3OC2)cc1` it was -0.41%; in that of `CCC(=O)c1ccc(OCC(=O)OCC(=O)NC2CCCCCC2)cc1`, 2.33%; in that of `CC(=O)c1ccc(-c2ccc(Cn3c(C)nc4cc(N)c(C)nc43)cc2)cc1`, -2.95%. In the case of `CC(CC(=O)N1CCN(c2ccccc2)CC1)S(=O)(=O)c1ccc2c(c1)NC(=O)CS2` (centres undefined) it was -0.25%. On to `O=C(CCNC(=O)C1CCN(S(=O)(=O)c2ccccc2)CC1)NC1CC1`, for which the inhibition is -1.2%. In the case of `COC(=O)CN1C(=O)[C@H]2[C@@H](/C=C/c3ccccc3)N3C(=O)CN(CC4CC4)C(=O)[C@@]3(Cc3ccccc3)[C@H]2C1=O` it was -4.39%; in that of `CCC(C)[C@H]1COCCS(=O)(=O)N1Cc1ccc(C)cc1` (some centres undefined), -0.44%. In the case of `Oc1c(Cl)cc(Cl)c(Cl)c1Cc1c(O)c(Cl)cc(Cl)c1Cl`, the inhibition was 48% (active).

For `COc1ccc(C(=O)CC(=O)C(=O)Nc2cc([N+](=O)[O-])ccc2OC)cc1`, the inhibition is 2.15%.

For the compound `COc1ccc(N2CCN(S(=O)(=O)c3cc4c5c(c3)C(C)C(=O)N5CCC4)CC2)cc1` (centres undefined), the inhibition was 2.45%.

Regarding `CSCCC1NC2(C(=O)Nc3ccc(Cl)cc32)[C@@H]2C(=O)N(C3CCCC3)C(=O)[C@H]12` (some centres undefined), the inhibition is -1.72%.
